Experimental data published in the supplement of paper PMC11732987, “Enantioselective OTUD7B fragment discovery through chemoproteomics screening and high-throughput optimisation” (Communications Chemistry, 2025).

Legend:
Assay in all cases: log2 ratio of Biotin-Ahx-Ub-VS probe labelling (fragment/DMSO); higher = less target engagement (more negative = stronger competition), active = hit call of the paper (q ≤ 0.05, log2 ratio ≤ -1)
Details in all cases: compound concentration: 200 uM; treatment time: 3 h
[1] = target: T1, USP42 (UniProt Q9H9J4)
T1 sequence (whole entry): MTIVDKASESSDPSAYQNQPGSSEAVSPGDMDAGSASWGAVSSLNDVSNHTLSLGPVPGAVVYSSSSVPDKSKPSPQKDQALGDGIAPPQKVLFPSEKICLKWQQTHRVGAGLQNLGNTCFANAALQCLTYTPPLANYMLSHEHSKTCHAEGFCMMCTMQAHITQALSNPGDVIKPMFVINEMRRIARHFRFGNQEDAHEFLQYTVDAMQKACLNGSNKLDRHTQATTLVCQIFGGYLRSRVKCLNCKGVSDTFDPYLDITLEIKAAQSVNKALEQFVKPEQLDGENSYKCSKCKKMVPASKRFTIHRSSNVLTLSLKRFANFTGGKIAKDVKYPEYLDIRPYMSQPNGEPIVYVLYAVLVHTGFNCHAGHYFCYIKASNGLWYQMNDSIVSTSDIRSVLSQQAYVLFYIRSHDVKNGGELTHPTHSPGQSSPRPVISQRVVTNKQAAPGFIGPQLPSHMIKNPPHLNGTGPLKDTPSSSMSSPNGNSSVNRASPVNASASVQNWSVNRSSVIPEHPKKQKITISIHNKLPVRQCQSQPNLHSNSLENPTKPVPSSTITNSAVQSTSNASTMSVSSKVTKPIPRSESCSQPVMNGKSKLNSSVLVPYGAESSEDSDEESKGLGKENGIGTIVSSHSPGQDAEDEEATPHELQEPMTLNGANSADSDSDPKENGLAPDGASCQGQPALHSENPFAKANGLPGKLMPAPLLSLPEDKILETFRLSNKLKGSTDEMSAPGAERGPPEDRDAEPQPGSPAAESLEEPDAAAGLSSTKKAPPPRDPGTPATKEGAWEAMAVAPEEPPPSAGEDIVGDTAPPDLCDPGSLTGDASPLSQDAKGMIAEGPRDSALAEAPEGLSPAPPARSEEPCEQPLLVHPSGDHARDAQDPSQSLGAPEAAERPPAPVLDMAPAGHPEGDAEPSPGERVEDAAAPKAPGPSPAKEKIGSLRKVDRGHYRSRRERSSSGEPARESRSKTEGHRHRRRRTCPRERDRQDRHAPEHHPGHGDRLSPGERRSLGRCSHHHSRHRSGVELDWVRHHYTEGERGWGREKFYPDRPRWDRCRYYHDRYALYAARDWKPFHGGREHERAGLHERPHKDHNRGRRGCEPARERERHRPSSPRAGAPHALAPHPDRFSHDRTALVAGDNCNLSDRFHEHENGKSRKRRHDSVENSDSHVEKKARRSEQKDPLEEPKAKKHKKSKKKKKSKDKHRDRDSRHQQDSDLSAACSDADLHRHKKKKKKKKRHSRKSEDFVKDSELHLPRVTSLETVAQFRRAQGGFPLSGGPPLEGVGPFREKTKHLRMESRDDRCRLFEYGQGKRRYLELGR
In short: (§1)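 In triplicate, 495 µg of HEK293T lysate per sample was incubated with fragment at 200 µM or vehicle for 3 h. Biotin-Ahx-Ub-VS was then added to 0.5 µM final for 1 h, and labelled DUBs were captured with NeutrAvidin, digested with LysC and trypsin, and measured by diaPASEF LC-MS/MS. Data are average log2 fragment/vehicle ratios by unpaired t-test from global-median-normalised Spectronaut label-free quantities, restricted to proteins with ≥2 unique peptides.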

[2] = target: USP46 (UniProt P62068)
In short: as §1

[3] = target: T2, USP47 (UniProt Q96K76)
T2 sequence (whole entry): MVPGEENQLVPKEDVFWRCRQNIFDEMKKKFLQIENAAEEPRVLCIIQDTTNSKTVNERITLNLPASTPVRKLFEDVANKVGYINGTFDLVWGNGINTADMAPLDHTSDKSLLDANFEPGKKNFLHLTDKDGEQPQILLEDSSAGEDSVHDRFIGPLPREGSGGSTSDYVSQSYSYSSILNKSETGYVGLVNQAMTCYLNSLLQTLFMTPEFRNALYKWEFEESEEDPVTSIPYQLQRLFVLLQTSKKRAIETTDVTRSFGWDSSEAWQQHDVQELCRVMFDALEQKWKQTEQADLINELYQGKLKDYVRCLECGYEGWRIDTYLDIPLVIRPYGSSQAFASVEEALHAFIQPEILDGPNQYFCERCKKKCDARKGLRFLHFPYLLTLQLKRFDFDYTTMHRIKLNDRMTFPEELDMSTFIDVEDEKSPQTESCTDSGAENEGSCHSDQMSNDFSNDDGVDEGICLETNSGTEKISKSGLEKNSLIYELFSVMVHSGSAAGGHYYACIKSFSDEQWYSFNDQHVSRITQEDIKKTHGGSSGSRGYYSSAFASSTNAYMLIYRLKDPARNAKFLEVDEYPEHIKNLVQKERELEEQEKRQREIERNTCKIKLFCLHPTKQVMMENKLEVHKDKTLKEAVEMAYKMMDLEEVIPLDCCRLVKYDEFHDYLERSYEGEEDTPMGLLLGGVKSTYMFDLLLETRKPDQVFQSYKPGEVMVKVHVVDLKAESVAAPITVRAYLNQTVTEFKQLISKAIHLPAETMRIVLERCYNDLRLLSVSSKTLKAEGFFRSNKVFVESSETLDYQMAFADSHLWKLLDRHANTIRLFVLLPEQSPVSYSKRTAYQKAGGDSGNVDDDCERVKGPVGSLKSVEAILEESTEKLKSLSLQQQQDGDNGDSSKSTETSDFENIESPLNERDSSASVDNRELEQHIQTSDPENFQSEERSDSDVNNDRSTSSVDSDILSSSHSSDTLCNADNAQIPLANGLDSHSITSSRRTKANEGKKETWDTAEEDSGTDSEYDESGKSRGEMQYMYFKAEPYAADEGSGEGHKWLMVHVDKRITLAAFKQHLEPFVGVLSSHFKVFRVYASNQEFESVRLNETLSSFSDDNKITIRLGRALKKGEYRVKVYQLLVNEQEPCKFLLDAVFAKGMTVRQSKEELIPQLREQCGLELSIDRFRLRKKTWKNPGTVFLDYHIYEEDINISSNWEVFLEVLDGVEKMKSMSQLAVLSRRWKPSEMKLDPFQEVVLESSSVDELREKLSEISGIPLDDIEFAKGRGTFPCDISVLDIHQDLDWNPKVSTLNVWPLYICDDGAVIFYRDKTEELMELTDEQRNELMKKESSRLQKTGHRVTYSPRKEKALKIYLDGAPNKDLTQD
In short: as §1

[4] = target: T3, USP48 (UniProt Q86UV5)
T3 sequence (whole entry): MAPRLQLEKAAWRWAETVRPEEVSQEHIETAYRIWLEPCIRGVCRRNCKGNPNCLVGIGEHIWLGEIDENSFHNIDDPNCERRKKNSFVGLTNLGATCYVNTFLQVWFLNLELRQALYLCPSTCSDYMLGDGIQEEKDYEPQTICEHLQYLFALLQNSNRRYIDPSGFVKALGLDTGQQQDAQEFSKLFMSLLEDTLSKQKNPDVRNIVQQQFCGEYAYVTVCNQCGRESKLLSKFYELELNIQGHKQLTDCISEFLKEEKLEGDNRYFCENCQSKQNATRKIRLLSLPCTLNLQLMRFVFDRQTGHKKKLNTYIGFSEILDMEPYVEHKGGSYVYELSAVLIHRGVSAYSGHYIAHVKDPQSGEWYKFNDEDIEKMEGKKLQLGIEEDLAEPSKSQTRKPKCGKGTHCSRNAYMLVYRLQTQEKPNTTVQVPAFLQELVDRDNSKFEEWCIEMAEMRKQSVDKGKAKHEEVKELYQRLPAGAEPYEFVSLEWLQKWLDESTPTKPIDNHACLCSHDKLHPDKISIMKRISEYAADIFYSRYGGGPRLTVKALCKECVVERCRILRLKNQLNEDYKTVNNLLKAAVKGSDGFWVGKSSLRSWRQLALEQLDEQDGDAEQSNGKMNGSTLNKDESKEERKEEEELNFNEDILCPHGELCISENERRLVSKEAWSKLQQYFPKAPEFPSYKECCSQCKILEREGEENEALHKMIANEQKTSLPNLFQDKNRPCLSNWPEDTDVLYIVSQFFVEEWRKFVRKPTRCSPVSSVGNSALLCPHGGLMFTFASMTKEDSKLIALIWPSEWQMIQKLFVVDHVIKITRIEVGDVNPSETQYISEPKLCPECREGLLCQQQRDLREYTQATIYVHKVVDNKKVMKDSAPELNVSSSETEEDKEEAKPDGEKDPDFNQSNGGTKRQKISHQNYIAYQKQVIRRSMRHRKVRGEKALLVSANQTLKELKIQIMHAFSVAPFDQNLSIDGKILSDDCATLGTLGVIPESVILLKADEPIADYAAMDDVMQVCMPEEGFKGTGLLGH
In short: as §1

[5] = target: T4, USP5 (UniProt P45974)
T4 sequence (whole entry): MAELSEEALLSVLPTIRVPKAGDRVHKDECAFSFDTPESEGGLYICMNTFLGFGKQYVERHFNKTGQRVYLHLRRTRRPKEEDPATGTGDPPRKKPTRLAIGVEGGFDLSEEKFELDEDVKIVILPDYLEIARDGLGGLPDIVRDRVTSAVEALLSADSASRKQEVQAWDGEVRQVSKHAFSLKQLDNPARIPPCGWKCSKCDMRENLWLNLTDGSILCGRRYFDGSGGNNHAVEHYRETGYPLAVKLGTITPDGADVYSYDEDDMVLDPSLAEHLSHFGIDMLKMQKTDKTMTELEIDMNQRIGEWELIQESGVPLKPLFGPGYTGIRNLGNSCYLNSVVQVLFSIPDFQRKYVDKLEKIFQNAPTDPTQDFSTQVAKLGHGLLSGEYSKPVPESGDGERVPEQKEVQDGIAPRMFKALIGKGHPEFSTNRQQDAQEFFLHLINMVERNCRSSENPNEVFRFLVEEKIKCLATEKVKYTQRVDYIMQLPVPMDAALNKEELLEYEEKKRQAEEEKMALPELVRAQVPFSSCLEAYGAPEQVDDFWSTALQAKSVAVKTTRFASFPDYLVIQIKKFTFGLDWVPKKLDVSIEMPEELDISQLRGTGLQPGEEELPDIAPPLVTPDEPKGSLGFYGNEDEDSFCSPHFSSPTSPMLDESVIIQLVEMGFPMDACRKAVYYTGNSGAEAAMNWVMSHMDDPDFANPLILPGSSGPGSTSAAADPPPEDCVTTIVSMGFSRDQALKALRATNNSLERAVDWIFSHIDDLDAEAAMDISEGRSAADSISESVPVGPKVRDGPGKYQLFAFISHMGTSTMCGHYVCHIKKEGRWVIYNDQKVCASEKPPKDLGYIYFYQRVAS
In short: as §1

[6] = target: USP54 (UniProt Q70EL1)
In short: as §1

[7] = target: USP7 (UniProt Q93009)
In short: as §1

[8] = target: T5, USP8 (UniProt P40818)
T5 sequence (whole entry): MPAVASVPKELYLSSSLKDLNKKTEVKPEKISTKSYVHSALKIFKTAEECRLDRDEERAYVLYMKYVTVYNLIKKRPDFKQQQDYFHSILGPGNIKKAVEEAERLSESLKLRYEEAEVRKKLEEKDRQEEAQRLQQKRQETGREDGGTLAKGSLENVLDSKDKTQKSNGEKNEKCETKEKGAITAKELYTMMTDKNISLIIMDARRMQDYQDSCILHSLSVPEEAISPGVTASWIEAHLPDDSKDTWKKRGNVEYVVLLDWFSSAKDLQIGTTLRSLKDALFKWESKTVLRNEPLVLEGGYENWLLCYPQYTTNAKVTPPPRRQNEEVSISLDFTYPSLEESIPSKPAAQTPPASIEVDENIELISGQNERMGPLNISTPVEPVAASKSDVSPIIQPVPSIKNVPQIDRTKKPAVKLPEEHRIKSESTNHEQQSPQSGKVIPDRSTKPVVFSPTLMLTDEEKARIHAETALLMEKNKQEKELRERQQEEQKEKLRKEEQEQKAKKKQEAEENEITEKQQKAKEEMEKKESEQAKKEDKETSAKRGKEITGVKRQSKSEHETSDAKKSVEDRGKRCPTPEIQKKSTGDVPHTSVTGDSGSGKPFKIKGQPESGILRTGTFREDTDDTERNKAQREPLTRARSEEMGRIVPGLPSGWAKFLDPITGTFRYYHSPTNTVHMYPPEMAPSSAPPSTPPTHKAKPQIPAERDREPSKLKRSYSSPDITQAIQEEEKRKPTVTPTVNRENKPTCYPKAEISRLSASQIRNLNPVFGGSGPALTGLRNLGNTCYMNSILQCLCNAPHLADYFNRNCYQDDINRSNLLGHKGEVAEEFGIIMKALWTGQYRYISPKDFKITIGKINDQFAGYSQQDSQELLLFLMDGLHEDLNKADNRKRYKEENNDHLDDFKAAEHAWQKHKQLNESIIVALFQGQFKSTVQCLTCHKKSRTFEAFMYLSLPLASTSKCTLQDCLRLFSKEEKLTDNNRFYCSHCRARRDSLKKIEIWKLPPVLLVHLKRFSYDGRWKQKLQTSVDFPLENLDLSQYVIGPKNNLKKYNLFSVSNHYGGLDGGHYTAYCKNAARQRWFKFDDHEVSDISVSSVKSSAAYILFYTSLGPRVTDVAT
In short: as §1

[9] = target: USP9X (UniProt Q93008)
In short: as §1

[10] = target: UniProt O00487
In short: as §1

Measured: log2 ratio of Biotin-Ahx-Ub-VS probe labelling

Sequence of USP46 (P62068 whole entry): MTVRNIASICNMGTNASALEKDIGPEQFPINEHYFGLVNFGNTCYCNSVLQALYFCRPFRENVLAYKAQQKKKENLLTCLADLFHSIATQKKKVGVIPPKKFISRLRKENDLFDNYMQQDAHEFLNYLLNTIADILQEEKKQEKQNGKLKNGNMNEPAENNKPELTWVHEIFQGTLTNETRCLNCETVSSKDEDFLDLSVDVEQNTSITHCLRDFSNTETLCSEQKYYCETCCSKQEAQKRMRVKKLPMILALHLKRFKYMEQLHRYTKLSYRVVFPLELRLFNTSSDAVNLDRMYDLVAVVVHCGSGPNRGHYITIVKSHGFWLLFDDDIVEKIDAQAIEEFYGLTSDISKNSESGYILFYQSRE
Sequence of USP54 (Q70EL1 whole entry): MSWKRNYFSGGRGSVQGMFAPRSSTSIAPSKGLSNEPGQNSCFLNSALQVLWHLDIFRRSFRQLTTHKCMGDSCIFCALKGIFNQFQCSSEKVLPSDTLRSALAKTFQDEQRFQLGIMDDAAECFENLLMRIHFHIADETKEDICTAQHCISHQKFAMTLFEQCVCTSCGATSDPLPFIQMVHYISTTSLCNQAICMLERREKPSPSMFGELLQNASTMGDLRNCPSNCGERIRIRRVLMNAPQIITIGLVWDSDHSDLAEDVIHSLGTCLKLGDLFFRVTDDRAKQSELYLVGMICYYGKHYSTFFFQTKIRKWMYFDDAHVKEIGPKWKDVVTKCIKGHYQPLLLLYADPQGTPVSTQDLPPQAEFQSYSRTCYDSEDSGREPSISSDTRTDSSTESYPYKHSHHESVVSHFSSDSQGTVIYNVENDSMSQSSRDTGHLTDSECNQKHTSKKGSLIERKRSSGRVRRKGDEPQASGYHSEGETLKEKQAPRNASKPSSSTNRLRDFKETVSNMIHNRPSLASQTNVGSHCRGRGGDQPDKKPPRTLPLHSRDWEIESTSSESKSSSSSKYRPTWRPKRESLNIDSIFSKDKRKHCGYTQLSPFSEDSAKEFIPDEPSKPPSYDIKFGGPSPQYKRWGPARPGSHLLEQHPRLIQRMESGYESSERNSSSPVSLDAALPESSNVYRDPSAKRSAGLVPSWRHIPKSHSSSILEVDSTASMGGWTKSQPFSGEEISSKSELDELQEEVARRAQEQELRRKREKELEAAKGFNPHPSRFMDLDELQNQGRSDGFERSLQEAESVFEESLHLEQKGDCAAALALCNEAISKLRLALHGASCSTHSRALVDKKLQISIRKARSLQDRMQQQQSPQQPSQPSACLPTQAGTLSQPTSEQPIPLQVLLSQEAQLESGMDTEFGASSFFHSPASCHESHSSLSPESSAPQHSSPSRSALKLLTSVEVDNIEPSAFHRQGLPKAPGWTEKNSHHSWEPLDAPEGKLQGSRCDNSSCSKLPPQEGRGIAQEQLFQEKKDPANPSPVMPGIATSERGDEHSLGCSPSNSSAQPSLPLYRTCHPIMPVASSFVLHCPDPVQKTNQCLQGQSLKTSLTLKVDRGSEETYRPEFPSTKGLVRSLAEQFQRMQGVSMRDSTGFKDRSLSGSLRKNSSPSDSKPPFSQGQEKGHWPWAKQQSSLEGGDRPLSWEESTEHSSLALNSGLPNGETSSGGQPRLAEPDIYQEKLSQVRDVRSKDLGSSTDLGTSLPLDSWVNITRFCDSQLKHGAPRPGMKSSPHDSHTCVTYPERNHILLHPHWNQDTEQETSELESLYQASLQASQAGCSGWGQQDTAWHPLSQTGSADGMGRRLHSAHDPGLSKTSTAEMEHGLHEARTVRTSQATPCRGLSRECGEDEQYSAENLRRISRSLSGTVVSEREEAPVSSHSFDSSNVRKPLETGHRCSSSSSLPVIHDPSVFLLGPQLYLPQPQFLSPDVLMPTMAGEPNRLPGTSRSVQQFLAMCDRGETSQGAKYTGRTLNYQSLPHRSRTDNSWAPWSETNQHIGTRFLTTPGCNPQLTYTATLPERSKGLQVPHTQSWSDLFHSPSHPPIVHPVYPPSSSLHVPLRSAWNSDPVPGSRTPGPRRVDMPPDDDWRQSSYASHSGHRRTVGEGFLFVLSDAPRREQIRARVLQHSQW
Sequence of USP7 (Q93009 whole entry, looked up): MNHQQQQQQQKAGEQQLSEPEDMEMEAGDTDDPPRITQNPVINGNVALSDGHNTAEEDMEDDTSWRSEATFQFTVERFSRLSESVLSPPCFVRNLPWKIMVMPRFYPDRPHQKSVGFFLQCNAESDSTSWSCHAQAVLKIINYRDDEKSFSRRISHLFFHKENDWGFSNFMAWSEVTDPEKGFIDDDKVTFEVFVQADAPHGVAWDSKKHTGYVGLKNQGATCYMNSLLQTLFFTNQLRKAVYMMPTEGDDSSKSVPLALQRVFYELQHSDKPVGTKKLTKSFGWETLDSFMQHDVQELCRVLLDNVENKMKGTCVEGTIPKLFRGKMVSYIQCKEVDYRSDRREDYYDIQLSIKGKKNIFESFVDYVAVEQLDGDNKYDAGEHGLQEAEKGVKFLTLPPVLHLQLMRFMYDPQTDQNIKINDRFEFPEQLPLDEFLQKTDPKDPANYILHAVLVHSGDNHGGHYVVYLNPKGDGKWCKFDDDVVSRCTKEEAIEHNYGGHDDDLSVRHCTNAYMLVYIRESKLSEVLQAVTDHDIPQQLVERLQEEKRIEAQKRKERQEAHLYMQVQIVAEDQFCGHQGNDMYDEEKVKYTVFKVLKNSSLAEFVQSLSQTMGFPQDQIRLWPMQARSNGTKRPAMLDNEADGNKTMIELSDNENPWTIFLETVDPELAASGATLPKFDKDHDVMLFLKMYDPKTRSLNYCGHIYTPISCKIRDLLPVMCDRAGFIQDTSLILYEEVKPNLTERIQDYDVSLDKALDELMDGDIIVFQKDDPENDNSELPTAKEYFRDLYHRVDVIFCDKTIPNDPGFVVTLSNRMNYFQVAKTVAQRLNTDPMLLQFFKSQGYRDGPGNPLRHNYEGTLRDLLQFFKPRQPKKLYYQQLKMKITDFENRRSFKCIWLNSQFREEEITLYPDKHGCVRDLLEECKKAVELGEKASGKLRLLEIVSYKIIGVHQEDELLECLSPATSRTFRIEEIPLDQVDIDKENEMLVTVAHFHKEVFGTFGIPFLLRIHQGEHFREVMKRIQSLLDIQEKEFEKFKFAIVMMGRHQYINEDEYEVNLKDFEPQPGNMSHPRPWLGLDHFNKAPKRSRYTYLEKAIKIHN
Sequence of UniProt O00487 (O00487 whole entry): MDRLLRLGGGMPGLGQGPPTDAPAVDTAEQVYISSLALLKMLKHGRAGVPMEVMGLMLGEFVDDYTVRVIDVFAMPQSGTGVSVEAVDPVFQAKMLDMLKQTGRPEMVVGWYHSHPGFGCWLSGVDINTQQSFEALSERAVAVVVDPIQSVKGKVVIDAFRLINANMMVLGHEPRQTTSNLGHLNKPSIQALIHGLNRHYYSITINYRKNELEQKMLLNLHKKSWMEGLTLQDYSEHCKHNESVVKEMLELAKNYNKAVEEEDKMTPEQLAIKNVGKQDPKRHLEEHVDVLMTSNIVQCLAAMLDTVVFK

COc1ccc(-c2csc(NC(=O)CCl)n2)cc1
inactive: [1] -0.269 | [2] -0.355 | [3] -0.0139 | [4] -0.611 | [5] 0.0191 | [6] 0.204 | [7] -0.576 | [8] -0.316 | [9] -0.66 | [10] -0.101
